Measured values taken from PubChem BioAssay AID488933 (Broad Institute, 2010).
Results with a measured potency or affinity are listed apart. Calls of active or inactive are those of the source.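 How the source made its calls: active means compounds lowering the cell viability signal, with fitted half-maximal dose at most ten times the top valid dose; inconclusive means flat partial drop of 30 to 70 percent, or poor fit; inactive means flat near zero, weak potency, or rising signal.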

assay: NIH-3T3 viability loss with fluconazole – cell-based, Alamar Blue, dry powder, set 3, cytotoxicity control for reversing antifungal drug resistance, dose response (AID 488933); conditions: NIH-3T3 viability with fluconazole, 48 h; series mostly up to 26 µM; activity change, negative = toxicity: at the top concentration

SMILES	activity change, negative = toxicity
Cc1cccc(N2CCN(C(=O)c3ccc(Cl)cc3)CC2)n1	-5.38% (inactive)
O=C(c1ccc(Cl)cc1)N1CCN(c2nccs2)CC1	-5.96% (inactive)
O=C(c1ccc(Cl)cc1)N1CCN(c2nc3ccccc3s2)CC1	-2.51% (inactive)
O=C(c1ccc(Cl)cc1)N1CCN(c2nc3ccccc3o2)CC1	0.918% (inactive)
CCCCC(=O)N1CCN(c2ccccn2)CC1	-1.2% (inactive)
CC(C)C(=O)N1CCN(c2ccccn2)CC1	9.72% (inactive)
